PubChem BioAssay AID1159580 (chemical genetic matrix, 2015)
Values joined by “and” are separate entries in the source; they are usually repeats but may differ in a detail not shown here. Equal entries are not always repeated. The campaign covered roughly 5,500 compounds. About 2,000 (36%) were called active. About 18% were inconclusive and are not listed. No stated cut-off is given here; in the data, active means normalized growth mostly below about 0.91 (no sharp cut-off); inconclusive means no clear call, values can overlap the other calls; inactive means mostly above about 0.92. Some of the results follow.

Assay: chemical genetic growth profiling, strain panel (AID 1159580);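 further: tested at 20 µM; growth read once vehicle control cultures reached saturation at 30 °C; 1 = growth at the plate median or of vehicle wells; lower values mean less growth of the strain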
Conditions: S. cerevisiae deletion strains, growth OD

Measured: normalized growth

C[C@H](CCC(=O)O)[C@H]1CCC2C3C(CC[C@@]21C)[C@@]1(C)CC[C@@H](O)C[C@H]1C[C@@H]3O (stereo partly specified)
active: locus YDR137W, strain rgp1, active compounds read low 0.821
inactive: locus YAL013W, strain DEP1, active compounds read low 0.984 | locus YAL021C, strain ccr4, active compounds read low 1.02 | locus YAL026C, strain drs2, active compounds read low 0.997 | locus YAL030W, strain snc1, active compounds read low 0.983 | locus YBL061C, strain skt5, active compounds read low 0.986 | locus YBR009C, strain hhf1, active compounds read low 1.03 | locus YBR021W, strain FUR4, active compounds read low 0.988 | locus YBR023C, strain chs3, active compounds read low 0.987 | locus YBR171W, strain sec66, active compounds read low 0.961 | locus YBR229C, strain ROT2, active compounds read low 0.985 | locus YBR231C, strain swc5, active compounds read low 0.996 | locus YBR279W, strain paf1, active compounds read low 1 | locus YCL011C, strain gbp2, active compounds read low 1.02 | locus YCL016C, strain dcc1, active compounds read low 1.04 | locus YCL029C, strain bik1, active compounds read low 0.963 | locus YCL069W, strain vba3, active compounds read low 0.991 | locus YCR088W, strain abp1, active compounds read low 0.989 | locus YDL005C, strain med2, active compounds read low 0.989 | locus YDL035C, strain GPR1, active compounds read low 0.992 | locus YDL040C, strain nat1, active compounds read low 0.983 | locus YDL074C, strain BRE1, active compounds read low 0.946 | locus YDL101C, strain DUN1, active compounds read low 0.986 | locus YDL134C, strain PPH21, active compounds read low 0.981 | locus YDL185W, strain tfp1, active compounds read low 0.972 | locus YDL192W, strain arf1, active compounds read low 0.979 | locus YDR001C, strain nth1, active compounds read low 0.982 | locus YDR069C, strain doa4, active compounds read low 0.954 | locus YDR101C, strain arx1, active compounds read low 0.986 | locus YDR150W, strain NUM1, active compounds read low 0.997 | locus YDR159W, strain sac3, active compounds read low 1.04 | locus YDR162C, strain NBP2, active compounds read low 0.989 | locus YDR195W, strain ref2 0.94 | locus YDR297W, strain sur2, active compounds read low 0.989 | locus YDR318W, strain mcm21, active compounds read low 0.977 | locus YDR334W, strain swr1, active compounds read low 0.961 | locus YDR335W, strain msn5, active compounds read low 0.981 | locus YDR388W, active compounds read low 0.98 | locus YDR392W, strain spt3, active compounds read low 1.1 | locus YDR502C, strain sam2, active compounds read low 0.984 | locus YEL003W, strain gim4, active compounds read low 0.976 | locus YEL037C, strain rad23, active compounds read low 1 | locus YEL061C, strain CIN8 (second series), active compounds read low 0.983 | locus YEL061C, strain CIN8, active compounds read low 0.99 | locus YER015W, strain faa2, active compounds read low 1.03 | locus YER016W, strain bim1, active compounds read low 0.998 | locus YER110C, active compounds read low 0.984 | locus YER111C, strain swi4, active compounds read low 0.979 | locus YER155C, strain BEM2 (second series), active compounds read low 1.02 | locus YER155C, strain BEM2, active compounds read low 0.99 | locus YER167W, strain BCK2, active compounds read low 0.988 | locus YFR010W, strain ubp6, active compounds read low 0.969 | locus YGL078C, strain dbp3, active compounds read low 0.967 | locus YGL086W, strain mad1, active compounds read low 0.985 | locus YGL167C, strain pmr1, active compounds read low 0.974 | locus YGL173C, strain kem1, active compounds read low 0.951 | locus YGL227W, strain vid30, active compounds read low 0.998 | locus YGL240W, strain doc1, active compounds read low 0.982 | locus YGL248W, strain PDE1, active compounds read low 0.996 | locus YGL253W, strain hxk2, active compounds read low 1.02 | locus YGR078C, strain PAC10, active compounds read low 0.99 | locus YGR135W, strain pre9, active compounds read low 0.975 | locus YGR229C, strain SMI1, active compounds read low 0.99 | locus YGR252W, strain gcn5, active compounds read low 1.09 | locus YHR013C, strain ard1, active compounds read low 1.03 | locus YHR027C, strain rpn1, active compounds read low 1 | locus YHR030C, strain SLT2, active compounds read low 1 and 0.948 | locus YHR079C, strain IRE1 (second series), active compounds read low 0.974 | locus YHR079C, strain IRE1, active compounds read low 0.945 | locus YHR094C, strain hxt1, active compounds read low 0.982 | locus YHR129C, strain ARP1, active compounds read low 1 | locus YHR142W, strain chs7, active compounds read low 0.999 | locus YHR200W, strain rpn10, active compounds read low 1 | locus YIL066C, strain RNR3, active compounds read low 0.98 | locus YIL073C, strain SPO22, active compounds read low 1.01 | locus YIL125W, strain kgd1, active compounds read low 0.992 | locus YIR030C, strain dcg1, active compounds read low 0.982 | locus YJL092W, strain hpr5, active compounds read low 0.985 | locus YJL095W, strain BCK1 (second series), active compounds read low 0.988 | locus YJL095W, strain BCK1, active compounds read low 0.95 and 0.958 | locus YJL115W, strain asf1, active compounds read low 0.984 | locus YJL129C, strain trk1, active compounds read low 0.99 | locus YJL134W, strain LCB3, active compounds read low 0.994 | locus YJL154C, strain vps35, active compounds read low 0.983 | locus YJL164C, strain tpk1, active compounds read low 1.04 | locus YJL166W, strain qcr8, active compounds read low 0.933 | locus YJL168C, strain set2, active compounds read low 0.982 | locus YJL187C, strain SWE1 (second series), active compounds read low 0.975 | locus YJR043C, strain POL32, active compounds read low 0.985 | locus YJR066W, strain TOR1, active compounds read low 0.937 | locus YJR075W, strain HOC1, active compounds read low 0.991
